# High-throughput results deposited in PubChem BioAssay by National Center for Advancing Translational Sciences (NCATS).
# Sampled rows, rich in hits. Any-hit rate of the full collection: about 12%.
# JMJD2A Tudor inh: JMJD2A Tudor domain (human) inhibition. 4.4% of 390,000 active. O75164. Potency, µM (series often up to 114 µM), inactives show at the highest dose activity change, negative = inhibition, usual class: inhibitors. AID 504339. AlphaScreen JMJD2A-Tudor / H3K4me3 peptide binding; note: potency is the fitted concentration of half-maximal effect; % is set by controls: 0 for no effect and ±100 for the full control effect; nearly all actives have a fitted effect of over 50% in size
# G9a block: inhibitors of human histone lysine methyltransferase G9a | Q96KQ7 | G9a H3K9 monomethylation, AlphaScreen, 2 h | Potency, µM (top dose mostly 102 µM), inactives show at the highest dose activity, negative = inhibition, hits mostly inhibitors | 8.8% of 350,000 active; note: potency is the fitted concentration of half-maximal effect; % is set by controls: 0 for no effect and ±100 for the full control effect; nearly all actives have a fitted effect of over 75% in size
#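 Signal arises when biotinylated H3K9 peptide, once monomethylated, bridges streptavidin donor and antibody-captured acceptor beads. Enzyme at 20 nM was preincubated 15 min with test compounds; peptide 500 nM and SAM 20 uM then reacted for 2 h.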
# PI5P4Ka inh: blocks human PI5P4K alpha kinase activity; P48426; PI5P4Kalpha enzyme, ADP-Glo luminescence, 60 min; hits give low values; max response, %; 1.2% of 330,000 active; AID 652105; active = max response of -50% or lower; inconclusive = between -30% and -50%; inactive = -30% or higher; note: value at the top dose of about 77 µM; % is set by controls: 0 for no effect and ±100 for the full control effect
# Target sequence (P48426 whole entry, looked up): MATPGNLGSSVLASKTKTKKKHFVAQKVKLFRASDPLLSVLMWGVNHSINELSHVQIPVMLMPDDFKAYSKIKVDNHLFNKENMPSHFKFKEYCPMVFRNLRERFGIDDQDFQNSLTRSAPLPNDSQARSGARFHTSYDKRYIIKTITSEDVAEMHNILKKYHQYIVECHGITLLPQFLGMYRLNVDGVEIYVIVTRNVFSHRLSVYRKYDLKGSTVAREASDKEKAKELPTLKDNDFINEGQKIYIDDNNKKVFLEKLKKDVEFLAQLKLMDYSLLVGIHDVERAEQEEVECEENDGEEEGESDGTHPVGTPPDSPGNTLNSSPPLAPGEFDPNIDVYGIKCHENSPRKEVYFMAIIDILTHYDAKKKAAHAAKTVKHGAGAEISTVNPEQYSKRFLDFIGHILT
#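 Reactions run in 0.038 M HEPES pH 7.4, 0.28 mM EGTA, 0.1% CHAPS and 5% DMSO, with PI5P4Kalpha, substrate, compound and 5 microM ATP final, one hour at room temperature. Readout is ADP-Glo luminescence.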
# PLK1 PBD block: blocks phosphopeptide binding to human PLK1 polo-box domain; AID 720504; Plk1 PBD binding of FITC phosphopeptide, fluorescence polarization; 2.8% of 360,000 active; Potency, µM, inactives show max response, negative = inhibition, hits mostly inhibitors; P53350; note: potency is the fitted concentration of half-maximal effect; series mostly up to about 57 µM; % is set by controls: 0 for no effect and ±100 for the full control effect; nearly all actives have a fitted effect of over 65% in size
# HP1b chromo inh: inhibitors of HP1-beta chromodomain binding to methylated histone tails. P83916. AlphaScreen HP1-beta / biotin-H3K9me3 peptide binding. Potency, µM (top dose mostly 114 µM), without a hit: at the highest dose activity change, negative = inhibition, usual class: inhibitors. 0.56% of 390,000 active; note: potency is the fitted concentration of half-maximal effect; nearly all actives have a fitted effect of over 70% in size
#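 AlphaScreen: HP1-beta (50 nM) preformed 30 min with biotin-H3(1-18)K9me3 peptide (50 nM) in PBS pH 7.4, 0.01% Tween-20. Compound added for 30 min at RT, then streptavidin donor/nickel chelate acceptor beads (10 ug/mL) for 30 min.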
# BAZ2B block: blocks human BAZ2B | Q9UIF8 | AlphaScreen BAZ2B-H3K14Ac peptide displacement | Potency, µM (top dose mostly 114 µM), without a hit: at the highest dose activity change, negative = inhibition, hits mostly inhibitors | 4.4% of 360,000 active | AID 504333; note: potency is the fitted concentration of half-maximal effect; % is set by controls: 0 for no effect and ±100 for the full control effect; nearly all actives have a fitted effect of over 60% in size
#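 BAZ2B 50 nM plus b-H3(5-23)K14Ac 50 nM, PBS pH 7.4/0.01% Tween-20, 30 min RT; compound added (max 110 uM), 30 min RT; streptavidin donor/Ni-chelate acceptor beads 10 ug/mL final, 20 min dark; AlphaScreen read.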
# * = called active by the depositor; ? = inconclusive; . = no result shown; [ ] = another dose, or the depositor's remark. Unless noted, calls come from the whole dose curve; as a rule, active = well fitted curve in the direction sought with a large enough effect; inconclusive = small, poorly fitted or top-dose-only effect, or another doubt; inactive = no such curve, though single readings can be large; an effect the other way counts as inactive or inconclusive.
SMILES,JMJD2A Tudor inh,G9a block,PI5P4Ka inh,PLK1 PBD block,HP1b chromo inh,BAZ2B block
CCOC(=O)/C=C/C(=O)OCC(=O)Nc1ccc(Cl)cn1,-12.9%,?,-5.6,-15.2%,24.1%,3.2%
O=S(=O)(c1ccc(Br)cc1)N1CCN(c2nc(-c3cccs3)nc3ccccc23)CC1,-27.7%,.,.,.,18.3%,.
COc1ccc(CCNC(=O)CSc2ccc(-c3ccco3)nn2)cc1OC,-8.2%,44.7µM*,3.4,2.5%,52.2%,3.7%
CC(N1CCOC1=O)S(=O)(=O)c1ccccc1 (configuration not stated),-11.1%,?,1.5,-9.8%,58.4%,50.1µM*
CNc1nc2c(c(=O)n(C)c(=O)n2C)n1Cc1ccccc1,-23.4%,22.8%[59 µM],-3.7,-4.7%,44.2%,-0.5%
O=c1c2ccccc2sn1-c1ccccc1,3.98µM*,?,-95.5*,1.06µM*,?,7.94µM*
COc1ccc(S(=O)(=O)n2cnc3ccccc32)cc1OC,13.9%,70.8µM*,-2.7,1.0%,37.1%,-7.3%
NS(=O)(=O)c1ccc(-c2ccc(/C=C3\C(=O)Nc4cc(Cl)ccc43)o2)cc1,-29.7%,11.2µM*,?,-1.1%,10.4%,56.2µM*
NC(=O)N/N=C/c1c(F)c(F)c(F)c(F)c1F,11.2µM*,.,?,21.2µM*,-2.0%,-1.6%
O=C(CC1SC(N2CCOCC2)=NC1=O)Nc1ccccc1Cl (configuration not stated),-16.3%,7.1%[2.33 µM],0.7,-4.1%,50.3%,-11.6%
Cc1noc(C)c1-c1ccc2ncnc(NCc3cccnc3)c2c1,.,-27.7%[0.501 µM],.,.,.,.
COc1ccc(OC)c(NC(=O)c2nc(SCc3ccc(F)cc3)ncc2Cl)c1,-9.1%,-9.5%[59 µM],.,.,50.6%,-13.9%
COc1cccc(NC(=O)C(=O)N/N=C(\C)CC(=O)Nc2ccc(NC(C)=O)cc2)c1,-6.2%,70.8µM*,1.7,-6.0%,37.5%,-15.5%
CCOC(=O)C1=C(Nc2ccc(Cl)cc2)OCC1=O,-9.0%,.,-1.8,1.7%,8.3%,0.0%
Cc1ccc(NC(=O)c2ccc3c(SCC(=O)O)c4c(nc3c2)CCCC4)c(Br)c1,-21.2%,.,-5.6,?,37.0%,-6.5%
COc1ccc(C2C3C=CCCC3(C)C(=O)N2Cc2ccccc2)cc1Cl (configuration not stated),-15.9%,.,.,.,18.7%,.
CCOc1ccc(/C=C/c2[nH]c(=O)[nH]c(=O)c2[N+](=O)[O-])cc1,-7.5%,?,?,-5.8%,0.7%,-32.2%
C/C(=N\Nc1nc(C)cc(-c2ccccc2)n1)c1ccc(C)o1,-25.9%,15.3%,-10.2,1.5%,18.2%,?
COC(=O)COC(=O)c1ccc(-n2nnnc2SC)cc1,-7.5%,-3.0%[2.33 µM],.,-3.6%,19.8%,-19.7%
O=C(NCCc1nc2ccccc2[nH]1)/C(=C/c1ccco1)NC(=O)c1ccccc1Br,-22.0%,?,0.1,6.0%,26.8%,-10.4%
COc1cccc(/C=C/c2[nH]c(=O)[nH]c(=O)c2[N+](=O)[O-])c1O,-11.9%,?,-89.6*,?,-13.1%,-8.2%
Cn1c(=O)[nH]c(=O)c2c1nc(CN1CCN(c3ccccc3)CC1)n2Cc1c(F)cccc1Cl,-15.6%,?,.,.,22.6%,-8.5%
CCOc1ccccc1NC(=O)Cn1c(=O)n(C(C)C)c(=O)c2oc3ccccc3c21,9.9%,3.9%[59 µM],.,.,47.0%,-30.5%
O=[N+]([O-])c1cc(Cl)ccc1N1CCN(c2ccccc2O)CC1,39.8µM*,?,7.7,-9.4%,?,14.1µM*
Cc1ccc(OCc2cc(C(=O)N3CCN(CC(=O)NC(C)C)CC3)no2)cn1,-21.6%,19.6%,0.2,26.7µM*,10.1%,1.4%
Cc1ccc(S(=O)(=O)Oc2ccc(/C=C3/C(=N)N4C(=NC3=O)SN=C4S(C)(=O)=O)cc2)cc1,?,.,-58.8*,21.2µM*,-6.9%[57 µM],?
